Screens: PubChem, several laboratories
PrP 5UTR inh – inhibition of PrP 5' UTR reporter expression; cell-based PrP 5' UTR mRNA reporter, plate reader; inhibition, % (no concentration beside the values); 0.35% of 340,000 active; in the data active = inhibition above about 52%; also: 0 = median of the neutral control wells
UGM FP inh – blocks M. tuberculosis UGM enzyme; P9WIQ1; purified UGM, fluorescence polarization probe displacement; inhibition, % at 10 µM; 0.06% of 320,000 active; in the data active = inhibition above about 10%, passing the limit was not always enough; inconclusive = no clear call, values can overlap the other calls
Rv3671c inh – Rv3671c (M. tuberculosis) protease inhibition; P9WHR9; inhibition, % at 5.96 µM; 0.048% of 320,000 active; in the data active = inhibition above about 38%;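 also: extracellular domain of Rv3671c used as enzyme; 0% = enzyme with DMSO and 100% = no enzyme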
Target sequence (P9WHR9 whole entry, looked up, the tested form may be a part): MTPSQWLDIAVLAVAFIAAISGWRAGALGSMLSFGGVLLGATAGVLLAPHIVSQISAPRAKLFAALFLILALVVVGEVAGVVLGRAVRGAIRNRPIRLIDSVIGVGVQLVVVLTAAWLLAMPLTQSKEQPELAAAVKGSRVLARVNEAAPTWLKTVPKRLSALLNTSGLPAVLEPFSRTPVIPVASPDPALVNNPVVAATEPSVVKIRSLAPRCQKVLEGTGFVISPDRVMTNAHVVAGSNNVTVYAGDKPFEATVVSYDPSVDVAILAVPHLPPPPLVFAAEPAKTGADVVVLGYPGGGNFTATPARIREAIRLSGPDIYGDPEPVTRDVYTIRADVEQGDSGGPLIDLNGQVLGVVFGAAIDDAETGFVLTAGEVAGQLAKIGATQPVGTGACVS
RecA intein inh – inhibitors of M. tuberculosis RecA intein splicing; P9WHJ3; cell-free RecA intein splicing, fluorescence; inhibition, % (test concentration not listed); 0.75% of 290,000 active; in the data active = inhibition above about 30%; inconclusive = no clear call, values can overlap the other calls;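 also: 0% = vehicle wells and 100% = reference inhibitor control wells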
BJeLR viability – BJeLR cell viability loss; BJeLR (HRASV12) viability, CellTiter-Glo ATP luminescence, 48 h; inhibition, % (no concentration beside the values); 0.17% of 300,000 active; AID 1554; in the data active = inhibition above about 50%; inconclusive = no clear call, values can overlap the other calls
FadD28 binding – M. tuberculosis FadD28 bisubstrate binding inhibition; FadD28 bisubstrate probe binding, fluorescence polarization; inhibition, % at 12.5 µM; 0.22% of 360,000 active; AID 588549; in the data active = inhibition above about 8.5%, passing the limit was not always enough; inconclusive = no clear call, values can overlap the other calls
GFP chromophore – counter-screen: blocks GFP chromophore formation | EC50, µM | shares compounds with RecA intein inh | 83% of 2,100 active | cell-free GFP chromophore formation, fluorescence | AID 434968; call rule not given here
* marks the source's active call; other numbers are inactive results; ? = inconclusive; . = no result given. Shown are actives, neighbours in structure and some others; about 1.3% of the full set was active somewhere.

SMILES	PrP 5UTR inh	UGM FP inh	Rv3671c inh	RecA intein inh	BJeLR viability	FadD28 binding	GFP chromophore
O=C(O)C1=CCC=CC1C(=O)O (configuration not stated)	.	.	.	.	.	0	.
Cc1cc(C)cc(NC(=S)N=Nc2c(O)n(C)c3ccc(S(=O)(=O)N4CCOCC4)cc23)c1	27	0	24	-1	0	2	.
COc1cc(C(=O)N(C)C2CCCCC2)cc(OC)c1OC	.	.	.	.	.	1	.
O=C(CN1C(=O)S/C(=C\C=C\c2ccccc2)C1=O)Nc1ccc(C(=O)O)cc1	-10	1	-68	35*	1	-6	>38
CCC(CC)C(=O)NCc1ccc2c(c1)cc(C)n2C	-27	1	-9	31*	-4	1	>38
COC(=O)N/N=C\c1ccc(OC(=O)c2ccco2)cc1	-48	-2	12	40*	-5	-3	>38
CCc1nc(SCC(=O)N2CCN(c3ccccc3)CC2)c2oc3ccccc3c2n1	-6	1	-11	32*	6	0	>38
COCC1CCCC1OS(N)(=O)=O (configuration not stated)	11	-1	-7	-1	-4	-1	.
OCCc1ccc(NCCc2cccs2)cc1	.	.	.	.	.	-4	.
CC(Oc1ccc(F)cc1)C(=O)Oc1ccc(N(C)S(=O)(=O)c2ccccc2)cc1 (configuration not stated)	-24	-2	15	39*	0	1	>38
O=C(c1cccc(-n2cccc2)c1)N1CCN(S(=O)(=O)c2c(F)cccc2F)CC1	-8	1	-3	3	-6	-1	.
Cc1ccccc1-c1cc2c(nn1)-c1ccccc1C2=O	-42	-2	-100	75*	0	-1	13*
O=C1C=C(Nc2ccc(O)cc2)C(=O)c2ccccc21	-72	0	-21	73*	24	-2	3.6*
CCN(CC)C(=O)C1=C(C)N(Cc2ccc(OC)cc2)C(=O)C(CC(=O)NCC2CCCCC2)C1 (configuration not stated)	.	.	.	.	.	-4	.
O=C1C=C(N2CCCCC2)c2ccccc2C1=O	.	0	-105	98*	-1	1	2*
COc1cc2c(cc1OC)-c1c3c(cc4c1[C@@H](C2)N(C)CC4)OCO3	5	1	-132	44*	-2	1	21*
Cc1ccc(F)c(S(=O)(=O)NC(=O)C2(C)CCN2C(=O)CC(c2ccccc2)c2ccccc2)c1 (configuration not stated)	.	.	.	.	.	-2	.
Cn1c(=O)n(C)c2cc(CNC(=O)[C@H]3O[C@@H](n4ccc(=O)[nH]c4=O)[C@H](O)[C@@H]3O)ccc21	.	.	.	.	.	0	.
CC(C)[C@H](NC(=O)OC(C)(C)C)c1nnc(S(=O)(=O)Cc2c(F)cccc2Cl)o1	-20	-3	10	56*	-8	-3	23*
COc1cc(/C=C2/C(=N)N3C(=NC2=O)SN=C3S(=O)(=O)C(C)C)ccc1OC(=O)c1ccco1	-11	1	0	23	-9	-2	.
Cc1ccc(C(C[N+](=O)[O-])c2c(N)n(C)c(=O)n(C)c2=O)cc1 (configuration not stated)	5	-1	9	-3	-1	-1	.
FC(F)(F)c1cccc(Oc2nc(-c3ccccc3)nnc2C(F)(F)F)c1	-18	-1	5	58*	-2	-2	1.5*
CCOC(=O)C1(C)CCCN1C(=O)c1cccc2ccccc12 (configuration not stated)	.	.	.	.	.	-5	.
O=[N+]([O-])c1ccc(Nc2ccccc2)c2nonc12	0	-3	-2	9	7	-1	.
O=C(COC(=O)COc1ccc(Cl)cc1)NC1CCCCCC1	-27	.	.	.	.	0	.
SMILES	PrP 5UTR inh	UGM FP inh	Rv3671c inh	RecA intein inh	BJeLR viability	FadD28 binding	GFP chromophore
COc1cc2c(cc1OC)-c1c(OC)c(OC)cc3c1C(C2)N(C)CC3 (configuration not stated)	-6	-1	-52	71*	-9	0	4.3*
CN(C)CCOc1ccc(C(C)(C)c2ccccc2)cc1	-32	0	4	3	0	-3	.
Cc1cc(C)nc(N2N=C(C(C)(C)C)CC2=O)n1	-9	-2	-9	40*	-8	-2	34*
CCOc1ccc(N=Nc2c(N)[nH][nH]c2=O)cc1	-87	1	5	54*	0	-4	18*
CCCNC1=C(N(C(C)=O)c2cccc(F)c2)C(=O)c2ccccc2C1=O	34	1	-91	63*	44	0	15*
O=C(O)c1ccc(COc2ccc(CO)cc2Cl)cc1	-62	0	-4	1	2	-4	.
CC[C@@H](C)[C@H](NC(=O)OC(C)(C)C)c1nnc(S(=O)(=O)Cc2cc(C)ccc2C)o1	-21	1	-8	.	2	-4	.
CCOC(=O)c1c(OCC)[nH]c2c1cc(O)c1ccccc12	-10	-1	16	95*	-6	6	4.3*
CC(C)c1ccc(NC(=S)NCc2cccs2)cc1	-23	1	-8	.	-7	7	.
CSc1cc(-c2ccc(Cl)cc2)[nH]c(=O)c1C#N	3	1	1	-1	-1	1	.
CS(=O)(=O)N1CCC(Oc2ccccc2C(=O)N2CCCCC2CO)CC1 (configuration not stated)	-24	3	5	48*	7	-2	>38
COC(=O)Cc1[nH]nc2c1C1(CCSCC1)C(C#N)=C(N)O2	-20	0	5	66*	-3	-1	17*
O=C(CCSc1ccc(Cl)cc1)N1CCN(S(=O)(=O)c2ccccc2)CC1	-13	0	-2	.	.	-1	.
CCC(CC)C(=O)N(C)c1c(C)nc2c(OCc3ccc(F)c(F)c3)cccn12	.	.	.	.	.	-3	.
Cc1sc(NC(=O)CCl)c(C(=O)c2ccccc2)c1C	-5	2	-2	63*	2	-2	32*
COc1ccc(OC)c(C(c2c(C)[nH][nH]c2=O)c2c(C)[nH][nH]c2=O)c1	1	0	-15	95*	-4	-2	0.43*
